# From PubChem
# Platelet DG rel: platelet dense granule release activity. human platelet-rich plasma, SFLLRN dense granule ATP release, luminescence. AID 1663. inhibition, %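 (compounds screened at 7.5 µM in platelet-rich plasma)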. 0.22% of 300,000 active;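 active = mean replicate score, as percent of positive control, at or above 50; inconclusive = mean below 50 but at least one replicate at or above 50; inactive = mean and every replicate below 50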
# CR mimetic SO: yeast age-related superoxide inhibition as caloric restriction mimetic | S. cerevisiae aged cells, superoxide DHE fluorescence; active compounds read low | superoxide response (% of plate mean), % at 10 µM | 0.18% of 330,000 active;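 active = superoxide response under a set limit, about three screen SD below normal, cut at about 65% in these data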;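 note: yeast aged for seven days with compound at 30 °C before DHE staining; 100% = average MFI of all compound-treated wells on the plate with controls excluded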
# PolyA inh: inhibitors of polyadenylation in S. cerevisiae | S. cerevisiae SKY197-pL101 polyadenylation reporter, beta-gal luminescence; efflux-impaired pdr1/pdr3 knockout yeast; score 100 = 6 SD above DMSO | activity score, % at 12 µM | 0.02% of 300,000 active;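 active = lowest replicate activity score at least 50, where 100 means six control SD above control mean; inconclusive = lowest score under 50 but half or more replicates reach 50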;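 note: yeast exposed to compound for 9 h at 30 °C; higher score means more reporter readthrough which indicates perturbed polyadenylation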
# SKKanGAS inh: inhibitors of SKKanGAS S. pyogenes growth in kanamycin (SK-promoter or general growth effect); BacTiter-Glo, 6 h; inhibition, % at 7.5 µM; 1.3% of 300,000 active; AID 1662;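 active = mean replicate score, as percent of positive control median, at least 50; inconclusive = mean below 50 but one replicate at or above 50; inactive = mean and every replicate below 50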;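 note: strain carries kanamycin resistance gene driven by streptokinase promoter and grows in 40 µg/ml kanamycin; loss of luminescence reflects streptokinase promoter inhibition or plain growth inhibition; 0% = median of DMSO wells and 100% = positive control at its reference dose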
# Calb FLC: C. albicans growth modulation with fluconazole. growth inhibition, % (test concentration not listed). AID 1979. C. albicans CaCi-2 (fluconazole-resistant clinical isolate) + fluconazole, Alamar Blue growth, 48 h. 0.57% of 300,000 active;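 active = growth inhibition above about 58% in most replicates, limit read from the data, passing the limit was not always enough; inconclusive = exactly half the replicates above a set limit; inactive = most replicates below a set limit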;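 note: all wells also contain fluconazole at 8 µg/ml as a sub-toxic cotreatment; 0% = median of DMSO wells and 100% = median of geldanamycin control wells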
# * hit, by the source's call; i = inactive; ? = inconclusive; · = no result shown. A selection: hits, their analogues and other compounds. The true share with any hit is near 2%.
SMILES,Platelet DG rel,CR mimetic SO,PolyA inh,SKKanGAS inh,Calb FLC
Cc1cc2c(cc(C(=O)OCC(=O)NCc3ccco3)n2C)s1,0.0,109.1,-3.3,10.9,101.8*
O=C(NCCNC(=O)c1ccccn1)c1ccc(-c2ccccc2)cc1,-0.8,107.9,2.9,-15.1,29.5
CC(C)C[C@H](NC(=O)c1[nH]cnc1C(=O)N[C@@H](C)c1ccccc1)C(=O)OCc1ccccc1,-0.8,107.5,-5.3,74.6*,10.9
Cc1ccc(C(=O)/C=C/c2ccc3ncccc3c2)cc1,7.5,95.7,2.7,-2.8,44.9
CCCCN([C@H](CO)C(C)C)S(=O)(=O)c1ccccc1Br,·,109.2,·,·,·
CCn1c(=O)c(C(=O)NNC(=O)c2ccccc2Cl)c(O)c2ccccc21,18.2,118.8,-2.9,58.0*,5.8
CCCn1c(NC(=O)c2ccccc2Br)nc2ccccc21,-3.3,101.8,-14.4,57.9*,64.2
CC1CC(=O)NN=C1c1ccc(N)c([N+](=O)[O-])c1 (stereo unspecified),60.9*,86.7,14.0,-2.3,0.5
O=C(Nc1ccccc1Cl)c1ccc([N+](=O)[O-])o1,-2.8,111.1,8.8,34.4,100.3*
CNC(CC(C)C)C(=O)NC1C(=O)NC(CC(N)=O)C(=O)NC2C(=O)NC3C(=O)NC(C(=O)NC(C(=O)O)c4cc(O)cc(O)c4-c4cc3ccc4O)C(O)c3ccc(c(Cl)c3)Oc3cc2cc(c3OC2OC(CO)C(O)C(O)C2OC2CC(C)(N)C(O)C(C)O2)Oc2ccc(cc2Cl)C1O (stereo unspecified),7.1,89.0,4.5,101.8*,-0.7
COc1cc(C)c(CN2CCC(n3nccc3NC(=O)C3CC3)CC2)cc1C,-8.2,103.9,14.2,0.5,-3.7
Brc1ccc(-c2ccc(/C=N/Nc3nc4ccccc4[nH]3)o2)cc1,24.0,74.1,-17.5,89.5*,50.4
COc1c(CC=C(C)C)cc(C2CC(=O)c3c(O)cc(O)cc3O2)c(CC=C(C)C)c1O (stereo unspecified),-0.8,93.0,8.2,108.5*,3.1
O=C(c1ccco1)N1CCN(Cc2csc(-c3ccccc3Cl)n2)CC1,-12.0,97.3,-11.3,-2.2,1.6
N#C/C(=C(/O)c1ccc([N+](=O)[O-])o1)c1nc2ccccc2[nH]1,7.7,102.6,-12.7,71.9*,3.3
O=C(Nc1ccc(-c2csc(Nc3cccc(C(F)(F)F)c3)n2)cc1)c1cc([N+](=O)[O-])cc(C(F)(F)F)c1,5.3,102.2,-13.6,53.4*,-0.6
CC(=O)Nc1ccc(Nc2nnc(-c3ccc(O)cc3)c3ccccc23)cc1,13.1,89.8,4.2,9.1,-6.6
Cc1ccc(S(=O)(=O)c2nc(-c3ccco3)oc2SC(C)C)cc1,-3.1,110.5,-22.1,5.0,-5.6
OC1CN=C2CCCc3c2n(c2ccc(Cl)cc32)C1 (stereo unspecified),·,96.6,1.0,5.4,-14.8
Cc1ccc(SC/C(O)=C(\C#N)c2nc3ccccc3s2)cc1,-3.3,109.8,2.0,76.6*,88.1*
O=C(COc1ccccc1Cl)NCCNC(=O)c1ccco1,5.6,84.1,5.9,-0.3,-0.7
O=c1c2ccccc2nc2n1CCC2,4.8,210.2,-4.8,-6.4,18.4
O=C(N/N=C/c1ccc(Cl)cc1Cl)c1ccncc1,7.0,104.0,10.5,-1.1,1.1
CCOc1ccc(N=Nc2ccc(O)c3ncccc23)cc1,-3.4,85.4,-5.5,91.6*,83.4*
Cc1ccc2nc3n(c(=O)c2c1)-c1ccccc1C(=O)NC3Cc1ccc(O)cc1 (stereo unspecified),·,84.2,·,·,·
SMILES,Platelet DG rel,CR mimetic SO,PolyA inh,SKKanGAS inh,Calb FLC
O=C(NCCOc1ccc(F)cc1)C1CCC(=O)N(CC2CCCCC2)C1 (stereo unspecified),-2.4,139.7,-4.1,10.3,-10.2
c1ccc(-c2csc(Nc3cccnc3)n2)nc1,6.2,89.8,-1.4,-5.0,3.2
C=CCN(CC=C)Cc1c(O)ccc2c(=O)c(-c3ccccc3)coc12,3.2,101.1,10.4,-6.0,94.0*
COc1ccc(/C=C/C(=O)N(c2ccccn2)C2CCCCC2)cc1OC,12.2,105.0,-3.2,12.5,83.4*
COC(=O)COc1ccc(S(=O)(=O)NC2CCCCCC2)cc1,-2.2,99.8,-2.6,8.0,3.3
c1ccc2c(c1)ccc1ncccc12,12.4,103.9,-39.5,-17.5,0.9
COc1cnc(-c2ccccc2)nc1Oc1ccccc1C,-1.4,91.8,-5.3,7.3,-4.3
CSCCC(NC(=O)c1ccco1)C(=O)NCC1CCCCC1 (stereo unspecified),·,103.8,·,·,·
CCOC(=O)N1CCN(C(=O)CNC(=O)c2ccc(Br)cc2)CC1,-0.3,83.8,7.6,1.5,0.2
COc1ccc(C(=O)NC(=S)N(Cc2ccccc2)Cc2ccccc2)cc1,-2.5,i,-8.6,96.1*,23.4
CC(=O)NC(c1cccc([N+](=O)[O-])c1)c1ccc2cccnc2c1O (stereo unspecified),-7.9,96.2,0.8,59.7*,-10.1
O=C(N/N=C/c1ccc(OCc2ccc(F)cc2)cc1)c1ccccc1,2.3,106.9,-8.8,-5.1,-33.0
O=C(Nc1cccc(-c2csc(Nc3cccc(C(F)(F)F)c3)n2)c1)c1ccccc1,-10.1,86.5,6.9,93.4*,3.7
O=C(COC(=O)c1ccccc1OC(F)F)Nc1ccc2[nH]c(=O)[nH]c2c1,3.5,87.6,13.2,-8.6,9.5
COC(=O)c1ccccc1NC(=O)Cn1cnc2c(cnn2-c2ccccc2)c1=O,-6.7,140.2,-2.7,-27.1,-7.7
CC(=O)c1ccc(OCC(O)CN2CCN(S(=O)(=O)c3c(C)c(C)cc(C)c3C)CC2)cc1 (stereo unspecified),-5.2,110.6,-6.5,1.9,-2.9
Cc1ccc(/C=N/NC(=O)COc2ccc(Cl)c(C)c2)o1,9.8,105.1,7.0,0.7,10.7
CNC(=S)N/N=C/c1ccc(-c2ccc(Cl)c([N+](=O)[O-])c2)o1,5.0,104.1,-21.3,-8.7,84.7*
CC(C)(C)n1nc2c(c1NC(=O)c1cc3ccccc3o1)CS(=O)(=O)C2,9.7,89.0,1.0,-5.4,14.0
O=C(NCC1CCCO1)c1cc2n(n1)C(C(F)(F)F)CC(c1ccc(Br)cc1)N2 (stereo unspecified),-0.1,95.1,12.4,0.4,92.8*
Cc1ccc(/C=C/c2ccc(=O)n(Cc3ccccc3Cl)n2)cc1,-16.3,92.5,-23.3,69.2*,22.9
Cc1cccc(NC(=O)c2nc[nH]c2C(=O)N[C@@H](Cc2ccccc2)C(=O)OCc2ccccc2)c1,0.3,112.9,14.1,63.5*,3.4
COc1cc2nc(SCc3ccc(C(F)(F)F)cc3)n(Cc3cccs3)c(=N)c2cc1OC,7.7,102.5,15.0,3.2,-7.5
COc1cccc(C(=O)N2CCC(CCC(=O)Nc3cccc(C)c3)CC2)c1,-7.0,95.9,-6.7,25.8,-2.4
COc1ccccc1C(C)NC(=O)c1cc(=O)[nH]c2ccccc12 (stereo unspecified),-3.9,101.8,-0.9,-2.7,-5.6
